Where “and” joins values, the source holds several entries; their conditions need not be identical. Equal values may be shown once. Inconclusive results are not listed. Where a call stands in place of a potency, no number is given. Calls of active or inactive are those of the source. Unless noted, the call rests on the fitted dose curve; in most records, active means well fitted curve in the direction sought with a large enough effect; inconclusive means small, poorly fitted or top-dose-only effect, or another doubt; inactive means no such curve, though single readings can be large; an effect the other way counts as inactive or inconclusive.
What was measured:
[1] = target: Alpha-galactosidase A (Homo sapiens) (UniProt P06280); experiment: Counterscreen for Glucocerebrosidase Inhibitors: qHTS Assay for Human alpha-Galactosidase at pH 4.5 (AID 992)
Sequence of Alpha-galactosidase A (Homo sapiens) (P06280 whole entry, looked up): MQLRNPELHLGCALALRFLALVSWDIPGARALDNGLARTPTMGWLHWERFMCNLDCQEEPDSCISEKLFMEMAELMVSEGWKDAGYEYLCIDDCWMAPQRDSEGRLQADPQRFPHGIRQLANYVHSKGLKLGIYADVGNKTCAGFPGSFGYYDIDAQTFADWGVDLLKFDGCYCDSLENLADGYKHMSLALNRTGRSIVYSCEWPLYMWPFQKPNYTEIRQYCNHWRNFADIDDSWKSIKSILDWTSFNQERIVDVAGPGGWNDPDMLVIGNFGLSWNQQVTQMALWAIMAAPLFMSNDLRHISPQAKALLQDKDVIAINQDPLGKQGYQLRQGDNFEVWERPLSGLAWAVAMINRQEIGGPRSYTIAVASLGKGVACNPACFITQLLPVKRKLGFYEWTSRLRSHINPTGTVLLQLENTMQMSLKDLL
Summary of the method: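 Concentration-response curves (0.7 nM to 77 uM final) were modeled with the Hill equation to give AC50. Reactions: 2 nM enzyme, 80 uM fluorogenic alpha-galactoside, pH 4.5 citric acid buffer, 20 min, room temperature.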

[2] = qHTS Assay for Lipid Storage Modulators (AID 1519; calls by dose curve); conditions: Drosophila S3 cells, BODIPY lipid droplet/cell ratio, laser cytometry, cells loaded with oleic acid
Summary of the method: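 Cells seeded at 5,000 per well were treated with compounds over a concentration series and loaded with oleic acid (400 uM, as added). Lipid droplet fluorescence (488 nm excitation, 500-530 nm channel) was read by laser-scanning cytometry and normalized to 20 uM Triacsin C.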

[3] = target: DNA repair nuclease/redox regulator APEX1 (Homo sapiens) (UniProt P27695); experiment: qHTS Validation Assay for Inhibitors of the Human Apurinic/apyrimidinic Endonuclease 1 (APE1) (AID 1705; further: potency means the concentration at half of the fitted maximal effect;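 on activity change, negative = inhibition: TAMRA fluorescence gain over two minutes as APE1 cuts a quenched THF abasic duplex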)
Sequence of DNA repair nuclease/redox regulator APEX1 (Homo sapiens) (P27695 whole entry, looked up): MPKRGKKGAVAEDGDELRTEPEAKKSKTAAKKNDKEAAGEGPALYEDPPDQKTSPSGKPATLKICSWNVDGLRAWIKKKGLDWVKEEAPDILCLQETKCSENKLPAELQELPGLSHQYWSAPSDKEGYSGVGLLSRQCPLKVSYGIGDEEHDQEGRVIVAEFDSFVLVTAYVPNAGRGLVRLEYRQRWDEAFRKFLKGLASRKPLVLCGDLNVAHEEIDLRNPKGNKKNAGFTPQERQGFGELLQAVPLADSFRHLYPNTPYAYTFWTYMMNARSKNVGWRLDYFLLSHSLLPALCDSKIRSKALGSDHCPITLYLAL
Summary of the method: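 Endonuclease activity of human APE1 is followed as dequenching when the enzyme incises a tetrahydrofuran abasic site in a short duplex labelled 5'-TAMRA/3'-BHQ-2 (50 nM final), after 15 min enzyme–compound preincubation at room temperature.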

[4] = Counterscreen for APE1 Inhibitors: Fluorescent Dye Displacement Validation Assay (AID 1707)
Summary of the method: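 Assay buffer: Tris-HCl pH7.5 with 50mM NaCl, 2 mM MgCl2, 0.01% Tween-20. Dye 250 nM, duplex 50 nM final. Readout: decrease in ThO endpoint fluorescence, 480 nm excitation, 540 nm emission.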

[5] = target: Endonuclease 4 (Escherichia coli (strain K12)) (UniProt P0A6C1); experiment: Counterscreen for APE1 Inhibitors: qHTS Validation Assay for Inhibitors of Endonuclease IV (AID 1708)
Summary of the method: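 E. coli EndoIV at 2 nM final, preincubated 15 min at room temperature with compound, then 50 nM TAMRA/BHQ-2 THF abasic-site duplex added. Buffer: 50 mM Tris-HCl pH 7.5, 50 mM NaCl, 2 mM MgCl2, 1 mM DTT, 0.01% Tween-20. Kinetic fluorescence increase, third minus first read.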

[6] = qHTS for differential inhibitors of proliferation of Plasmodium falciparum line GB4 (AID 1816); conditions: Potency: Plasmodium falciparum GB4 proliferation inhibition;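 further: parasite growth measured after 72 h incubation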; further: potency means the concentration at half of the fitted maximal effect
[7] = qHTS for differential inhibitors of proliferation of Plasmodium falciparum line 3D7 (AID 1876); further: potency means the concentration at half of the fitted maximal effect
[8] = qHTS for differential inhibitors of proliferation of Plasmodium falciparum line D10 (AID 1877);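 further: parasites grown with compound for 72 h before DNA staining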; further: potency means the concentration at half of the fitted maximal effect
[9] = qHTS for differential inhibitors of proliferation of Plasmodium falciparum line W2 (AID 1883); conditions: Potency: Plasmodium falciparum W2 proliferation inhibition;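 further: parasites grown with compound for 72 h before lysis and staining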; further: potency means the concentration at half of the fitted maximal effect
[10] = qHTS for differential inhibitors of proliferation of Plasmodium falciparum line HB3 (AID 1886); conditions: Potency: Plasmodium falciparum HB3 proliferation inhibition;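 further: parasites grown with compound for 72 h before SYBR Green readout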; further: potency means the concentration at half of the fitted maximal effect
[11] = qHTS for differential inhibitors of proliferation of Plasmodium falciparum line 7G8 (AID 1815);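 further: parasite growth measured after three days of incubation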; further: potency means the concentration at half of the fitted maximal effect
[12] = target: alpha-glucosidase (Oryza sativa, rice) (UniProt Q653V4); experiment: Counterscreen for Glucocerebrosidase Inhibitors: qHTS Assay for Rice alpha-Glucosidase at pH 5.0 (AID 997)
Summary of the method: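 Rice alpha-glucosidase (4 nM final) with 400 uM 4-methylumbelliferyl-alpha-D-glucopyranoside in citrate buffer pH 5.0, 20 min at room temperature, stopped at pH 10; fluorescence 365/440 nm, compounds 0.7 nM–77 uM, AC50 from Hill fits.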

[13] = Cell Viability - LYMP2-020 (AID 986); further: nearly all actives have a fitted effect of over 55% in size
Summary of the method: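 Human lymphoblastoid LYMP2-020 cells (2500/well) preincubated 5 h at 37 C, then treated 24 h at 37 C. Viability measured as intracellular ATP by CellTiter-Glo luminescence after 30 min at room temperature; AC50 from Hill fits.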

[14] = Cell Viability - LYMP2-022 (AID 987); further: nearly all actives have a fitted effect of over 55% in size
Summary of the method: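 LYMP2-022 lymphoblastoid cells (2500/well, complete medium) were treated with compounds for 24 hours at 37 C; intracellular ATP was then read by CellTiter-Glo luminescence after 30 min at room temperature. AC50 values were derived from Hill-equation fits.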

[15] = Cell Viability - LYMP2-024 (AID 988); further: nearly all actives have a fitted effect of over 60% in size
Summary of the method: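 Human lymphoblastoid LYMP2-024 cells (2500/well) rested 5 hr, then treated with compound for 24 hr at 37 C in complete medium. Viability was measured as intracellular ATP by CellTiter-Glo luminescence. AC50 values came from Hill-equation fits.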

[16] = Cell Viability - LYMP2-026 (AID 989); further: nearly all actives have a fitted effect of over 50% in size
Summary of the method: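 Human lymphoblastoid LYMP2-026 cells, 2500/well, exposed to compound 24 h at 37 C in complete medium. Viability as intracellular ATP by CellTiter-Glo luminescence; AC50 from Hill fits of qHTS concentration-response.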

[17] = Cell Viability - LYMP1-002 - Assay at 40 hr (AID 994); further: nearly all actives have a fitted effect of over 60% in size
Summary of the method: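 LYMP1-002 human lymphoblastoid cells (2500/well, complete medium) were treated with compounds for 40 hr at 37 C. Intracellular ATP was measured by CellTiter-Glo luminescence, and AC50 values came from Hill-equation fits of concentration-response data; tetraoctylammonium bromide was the positive control.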

[18] = qHTS for differential inhibitors of proliferation of Plasmodium falciparum line Dd2 (AID 1882); conditions: Potency: Plasmodium falciparum Dd2 proliferation inhibition; further: nearly all actives have a fitted effect of over 65% in size
Summary of the method: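 Dd2-infected erythrocytes (0.3% parasitemia, 2.5% hematocrit final) incubated with compound 72 h at 37 C, 5% CO2; lysed with saponin/Triton buffer containing SYBR Green I, incubated overnight in the dark, then read by fluorescence (485/535 nm). Normalized to 0.29 uM artemisinin and DMSO.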

[19] = measured here: cell count channel max response
[20] = measured here: lipid channel max response

## NC12CC3CC(CC(C3)C1)C2
[1]
  outcome: inactive
[2]; at 25.7 µM (top of the series)
  activity change, negative = inhibition: -3.08% (inactive)
[2]; at 57.5 µM (top of the series)
  activity change, negative = inhibition: 3.74% (inactive) and -0.728% (inactive)
[2]; [19]
  max response: 0.387% and 4.41% and -44.8%
[2]; [20]
  max response: -3.12% and 9.04% and -45.9%
[3]
  Potency: inactive
[4]
  Potency: inactive
[5]
  Potency: inactive
[6]
  Potency: 11.2 µM (active)
[7]
  Potency: inactive
[8]
  Potency: inactive
[9]
  Potency: 6.31 µM (active)
[10]
  Potency: inactive

## CN(C)CCC=C1c2ccccc2C=Cc2ccccc21
[1]
  outcome: inactive
[2]; at 25.7 µM (top of the series)
  activity change, negative = inhibition: -1.76% (inactive)
[2]; at 57.5 µM (top of the series)
  activity change, negative = inhibition: 0.751% (inactive)
[2]; [19]
  max response: -6.8% and 1.02%
[2]; [20]
  max response: -7.37% and 4.03%
[3]
  Potency: 4.47 µM (active)
[4]
  Potency: inactive
[11]
  Potency: 5.01 µM (active)
[6]
  Potency: 11.2 µM (active)
[7]
  Potency: 11.2 µM (active)
[9]
  Potency: 5.01 µM (active)
[10]
  Potency: 12.6 µM (active)

## CN1CCC(=C2c3ccccc3CC(=O)c3sccc32)CC1
[1]
  outcome: inactive
[12]
  outcome: inactive
[2]; at 25.7 µM (top of the series)
  activity change, negative = inhibition: -3.11% (inactive)
[2]; at 57.5 µM (top of the series)
  activity change, negative = inhibition: 1.94% (inactive)
[2]; [19]
  max response: 0.637% and -29.8%
[2]; [20]
  max response: -3.73% and -28.3%
[3]
  Potency: inactive
[4]
  Potency: inactive
[5]
  Potency: inactive
[11]
  Potency: 10 µM (active)
[6]
  Potency: 2.24 µM (active)
[7]
  Potency: 3.55 µM (active)
[8]
  Potency: 4.47 µM (active)
[9]
  Potency: 0.891 µM (active)
[10]
  Potency: 10 µM (active)

## CC(C)C(=O)Nc1ccc([N+](=O)[O-])c(C(F)(F)F)c1
[13]
  outcome: inactive
[14]
  outcome: inactive
[15]
  outcome: inactive
[16]
  outcome: inactive
[1]
  outcome: inactive
[17]
  Potency: inactive
[3]
  Potency: inactive
[4]
  Potency: inactive
[18]
  Potency: inactive

## Cc1cc(C(C)(C)C)cc(C)c1CC1=NCCN1
[1]
  outcome: inactive
[3]
  Potency: inactive
[4]
  Potency: inactive

## Cc1ccccc1N1C(=O)c2cc(S(N)(=O)=O)c(Cl)cc2NC1C (centres undefined)
[1]
  outcome: inactive
[12]
  outcome: inactive
[2]; at 57.5 µM (top of the series)
  activity change, negative = inhibition: 5.05% (inactive) and -0.764% (inactive)
[2]; [19]
  max response: 11.3% and 51.4%
[2]; [20]
  max response: 18.3% and 52%
[3]
  Potency: inactive
[4]
  Potency: inactive
[6]
  Potency: inactive
[7]
  Potency: inactive
[8]
  Potency: inactive
[18]
  Potency: inactive
[10]
  Potency: inactive

## O=c1c(-c2ccc(O)cc2)coc2cc(O)cc(O)c12
[13]
  outcome: inactive
[14]
  outcome: inactive
[15]
  outcome: inactive
[16]
  outcome: inactive
[1]
  outcome: inactive
[17]
  Potency: inactive
[2]; at 57.5 µM (top of the series)
  activity change, negative = inhibition: -6.97% (inactive)
[2]; [19]
  max response: 15.5%
[2]; [20]
  max response: 9.16%
[3]
  Potency: inactive
[4]
  Potency: inactive
[5]
  Potency: inactive
[8]
  Potency: inactive
[18]
  Potency: inactive
[10]
  Potency: inactive

## Cn1c(=O)c2[nH]cnc2n(C)c1=O
[13]
  outcome: inactive
[14]
  outcome: inactive
[15]
  outcome: inactive
[16]
  outcome: inactive
[1]
  outcome: inactive
[17]
  Potency: inactive
[3]
  Potency: inactive
[5]
  Potency: inactive
[11]
  Potency: inactive
[6]
  Potency: inactive
[7]
  Potency: inactive
[8]
  Potency: inactive
[18]
  Potency: inactive
[9]
  Potency: inactive
[10]
  Potency: inactive

## O=c1c(O)c(-c2ccc(O)c(O)c2)oc2cc(O)cc(O)c12
[1]
  outcome: inactive
[5]
  Potency: inactive

## CCOC(=O)c1ncn2c1CN(C)C(=O)c1cc(F)ccc1-2
[1]
  outcome: inactive
[2]; at 57.5 µM (top of the series)
  activity change, negative = inhibition: -0.292% (inactive)
[2]; [19]
  max response: 20.1%
[2]; [20]
  max response: 21.2%
[3]
  Potency: inactive
[4]
  Potency: inactive
[11]
  Potency: inactive
[6]
  Potency: inactive
[7]
  Potency: inactive
[8]
  Potency: inactive
[18]
  Potency: inactive
[9]
  Potency: inactive
[10]
  Potency: inactive
